# PubChem BioAssay (NCATS)
# Records with an inconclusive call do not appear. Active and inactive are the calls of the source. Calls follow the shape of the dose curve; as a rule, active = well fitted curve in the direction sought with a large enough effect; inconclusive = small, poorly fitted or top-dose-only effect, or another doubt; inactive = no such curve, though single readings can be large; an effect the other way counts as inactive or inconclusive.
# Molecular target: Cytochrome P450 3A4 (Homo sapiens) (UniProt P08684)
# Assay: qHTS Assay for Inhibitors and Substrates of Cytochrome P450 3A4 (AID 884); also: % is scaled to controls: 0 for no effect and ±100 for the full control effect; nearly all actives have a fitted effect of over 50% in size
# Conditions: recombinant CYP3A4, Luciferin-PPXE luminescence; series mostly up to 57.1 µM; activity change, negative = inhibition: at the top concentration
# In short: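 Luminescent readout of luciferin produced by CYP3A4 (20 nM) dealkylation of Luciferin-PPXE, 25 uM (its KM). NADPH-driven reaction ran 60 min at RT after 10 min compound preincubation; data scaled to 57 uM ketoconazole as 100% inhibition.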
# Sequence of Cytochrome P450 3A4 (Homo sapiens) (P08684 whole entry, looked up): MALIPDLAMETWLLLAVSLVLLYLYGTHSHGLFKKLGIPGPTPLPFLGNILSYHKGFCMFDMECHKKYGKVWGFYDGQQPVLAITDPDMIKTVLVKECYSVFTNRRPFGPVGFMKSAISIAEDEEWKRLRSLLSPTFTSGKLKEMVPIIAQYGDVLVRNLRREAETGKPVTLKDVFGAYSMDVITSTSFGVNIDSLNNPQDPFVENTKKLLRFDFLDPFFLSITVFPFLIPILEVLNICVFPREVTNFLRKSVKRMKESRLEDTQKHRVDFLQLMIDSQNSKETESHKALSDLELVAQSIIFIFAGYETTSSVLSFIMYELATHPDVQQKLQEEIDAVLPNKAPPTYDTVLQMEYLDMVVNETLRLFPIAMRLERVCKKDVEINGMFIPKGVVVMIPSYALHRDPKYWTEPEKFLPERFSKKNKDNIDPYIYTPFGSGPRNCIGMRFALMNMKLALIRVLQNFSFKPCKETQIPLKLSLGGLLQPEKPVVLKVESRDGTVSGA
row,Compound,"activity change, negative = inhibition"
1,COc1c(N2CCNC(C)C2)c(F)cc2c(=O)c(C(=O)O)cn(C3CC3)c12 (stereo not drawn),-3.35% (inactive)
2,Nc1nc(=S)c2[nH]cnc2[nH]1,-23.1% (inactive)
3,Cn1c(=O)c2c(ncn2CC(O)CO)n(C)c1=O (stereo not drawn),-16.7% (inactive)
4,NS(=O)(=O)c1cc2c(cc1Cl)NC(C(Cl)Cl)NS2(=O)=O (stereo not drawn),-4.17% (inactive)
5,COC(=O)Nc1nc2ccc(Sc3ccccc3)cc2[nH]1,-11.4% (inactive)
6,CN(C)CCc1c[nH]c2ccc(CS(=O)(=O)N3CCCC3)cc12,5.63% (inactive)
7,COc1cnc(NS(=O)(=O)c2ccc(N)cc2)nc1,-6.98% (inactive)
8,COc1ccc(C(=O)CC(=O)c2ccc(C(C)(C)C)cc2)cc1,-13.7% (inactive)
9,CNS(=O)(=O)Cc1ccc2[nH]cc(CCN(C)C)c2c1,-0.187% (inactive)
10,COc1ccccc1OCC(O)COC(N)=O (stereo not drawn),-9.35% (inactive)
11,Nc1nc(N)c2nc(CNc3ccc(C(=O)NC(CCC(=O)O)C(=O)O)cc3)cnc2n1 (stereo not drawn),-5.32% (inactive)
12,O=S(=O)(O)CCS,-1.93% (inactive)

# Molecular target: Cytochrome P450 3A4 (Homo sapiens) (UniProt P08684)
# Assay: qHTS Assay for Activators of Cytochrome P450 3A4 (AID 885); also: nearly all actives have a fitted effect of over 65% in size
# Conditions: recombinant CYP3A4, Luciferin-PPXE luminescence, 60 min; series mostly up to 57.1 µM; activity change, positive = activation: at the top concentration
# In short: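 Activators are scored by enhanced luminescence from CYP3A4 conversion of luciferin-PPXE (25uM, equal to KM) to luciferin, after 60 min at RT with an NADPH-regenerating system.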
row,Compound,"activity change, positive = activation"
1,CC1=CC(=O)c2ccccc2C1=O,-38.9% (inactive)
2,C1CCC(C(CC2CCCCN2)C2CCCCC2)CC1 (stereo not drawn),-50.3% (inactive)
3,COc1cc([C@@H]2c3cc4c(cc3[C@H](O)[C@H]3COC(=O)[C@H]23)OCO4)cc(OC)c1OC,-107% (inactive)
4,Cc1cccc(N(C)C(=S)Oc2ccc3ccccc3c2)c1,-40.4% (inactive)
5,CCCCS(=N)(=O)CCC(N)C(=O)O (stereo not drawn),-57.3% (inactive)
6,Cc1cccc(Nc2ccncc2S(=O)(=O)NC(=O)NC(C)C)c1,-50.1% [at 25.6 µM] (inactive)

# Tested on: not listed separately
# Assay: Confirmation and Secondary Assay for Modulators of Hemoglobin Beta Chain Splicing at IVS2 654 locus (AID 910);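 also: HeLa cells stably carrying EGFP split by mutant beta-globin IVS2-654 intron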;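 also: potency is read from the fitted curve at half-maximal effect; potency of activators that raise GFP signal by restoring correct splicing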; as to activation (splicing correction): % of control where 0% means no effect
# Conditions: HeLa EGFP-654 splicing reporter, GFP fluorescence, 48 h; series mostly up to 46.1 µM; activation (splicing correction): at the top concentration
# In short: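 HeLa cells stably expressing EGFP interrupted by β-globin IVS2-654 intron, seeded overnight in Opti-MEM/2% FCS, then treated 2 days at 37 °C. Restored splicing read as total peak GFP intensity per well by laser scanning cytometry (488 nm excitation, 500–520 nm emission); 500 nM antisense PNA as control.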
Compound,activation (splicing correction),Potency
Oc1c(Cl)cc(Cl)c2cccnc12,-7.52% (inactive),
COc1c(N2CCNC(C)C2)c(F)cc2c(=O)c(C(=O)O)cn(C3CC3)c12 (stereo not drawn),4.45% (inactive),
OC(Cn1cncn1)(Cn1cncn1)c1ccc(F)cc1F,7.8% (inactive),
COc1cc(NS(=O)(=O)c2ccc(N)cc2)nc(OC)n1,7.9% (inactive),
CC(C)(Sc1cc(C(C)(C)C)c(O)c(C(C)(C)C)c1)Sc1cc(C(C)(C)C)c(O)c(C(C)(C)C)c1,-2.27% (inactive),
CN(CCOc1ccc(CC2SC(=O)NC2=O)cc1)c1ccccn1 (stereo not drawn),-7.05% (inactive),
CCCCCCNC(=O)n1cc(F)c(=O)[nH]c1=O,14% (inactive),
Nc1nc(=S)c2[nH]cnc2[nH]1,,31.6 µM (active)
Cn1c(=O)c2c(ncn2CC(O)CO)n(C)c1=O (stereo not drawn),14.4% (inactive),
COC(=O)Nc1nc2ccc(S(=O)c3ccccc3)cc2[nH]1 (stereo not drawn),1.16% (inactive),
NS(=O)(=O)c1cc2c(cc1Cl)NC(C(Cl)Cl)NS2(=O)=O (stereo not drawn),4.02% (inactive),
CC1=CC(=O)c2ccccc2C1=O,10.9% (inactive),
C1CCC(C(CC2CCCCN2)C2CCCCC2)CC1 (stereo not drawn),-7.58% (inactive),
CN(Cc1cc(Br)cc(Br)c1N)C1CCCCC1,-3.45% (inactive),
CCCc1cc(C(N)=S)ccn1,0.104% (inactive),
CCn1cc(C(=O)O)c(=O)c2cc(F)c(N3CCNCC3)cc21,-1.39% (inactive),
Cc1cccc(N(C)C(=S)Oc2ccc3ccccc3c2)c1,7.99% (inactive),
COC(=O)Nc1nc2ccc(Sc3ccccc3)cc2[nH]1,1.31% (inactive),
NCCCC(O)(P(=O)(O)O)P(=O)(O)O,4.18% (inactive),
CN(C)CCc1c[nH]c2ccc(CS(=O)(=O)N3CCCC3)cc12,5.41% (inactive),
COc1cnc(NS(=O)(=O)c2ccc(N)cc2)nc1,7.09% (inactive),
NC(=O)N1c2ccccc2CC(=O)c2ccccc21,10.1% (inactive),
COc1ccc(C(=O)CC(=O)c2ccc(C(C)(C)C)cc2)cc1,-1.07% (inactive),
CCCCS(=N)(=O)CCC(N)C(=O)O (stereo not drawn),7.65% (inactive),
CNS(=O)(=O)Cc1ccc2[nH]cc(CCN(C)C)c2c1,0.967% [at 38.3 µM] (inactive),
COc1ccccc1OCC(O)COC(N)=O (stereo not drawn),7.26% (inactive),
Nc1nc(N)c2nc(CNc3ccc(C(=O)NC(CCC(=O)O)C(=O)O)cc3)cnc2n1 (stereo not drawn),7.4% (inactive),
O=S(=O)(O)CCS,12.4% (inactive),
CN1CCCC(n2nc(Cc3ccc(Cl)cc3)c3ccccc3c2=O)CC1 (stereo not drawn),-1.86% (inactive),
Cc1cccc(Nc2ccncc2S(=O)(=O)NC(=O)NC(C)C)c1,4.85% (inactive),
